# Experimental data from PubChem BioAssay.
# Test: survival rescue of mitochondrial mutant cells in low glucose, primary screen, MELAS cybrids, Rieske KO mouse fibroblasts, CellTiter-Glo (AID 1508586);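 further: test concentration not given here; z relative to plate mean and SD of compound and empty wells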
# Conditions: Rieske KO mouse fibroblast survival, CellTiter-Glo 72 h
row,Compound,z-score
1,COC(=O)c1c(NC(=O)c2cccnc2)c2cc(NCc3ccc4c(c3)CCO4)cnc2n1CC(C)C,3.72
2,CCN(CC)CCNC(=O)c1cc(-c2cc(C)cs2)cc(S(=O)(=O)N2CCOCC2)c1,-0.00741
3,COC(=O)CN1C(=O)N(CCc2ccccc2)C2(CCN(Cc3ccc4c(c3)OCCO4)CC2)C1=O,-0.109
4,Cc1nn(C)cc1CNc1cc(C(=O)NCc2cn3ccccc3n2)cc(S(=O)(=O)NC(C)C)c1,-0.702
5,CCN1CCCC1CNC(=O)c1nn(CCOC)c2c1CN(Cc1c(C)nc3sccn13)CC2 (centres undefined),-0.16
6,Cn1cc(CN2CC(OCc3cccnc3)CN(Cc3cn[nH]c3-c3ccccc3)CC2=O)cn1 (centres undefined),-0.506
7,O=C(Cn1cnc2ccccc21)N1CCc2c(cc(-c3cccc(Cl)c3)c(=O)n2CC2CC2)C1,-0.586
8,O=C(c1nn(Cc2ccccn2)c2c1CN(C/C=C/c1ccco1)CC2)N1CCc2ccccc2C1,-0.213
9,O=C(Nc1ccccc1Cl)N[C@H]1C[C@H]2C(=O)N[C@H](Cc3ccc(O)cc3)C(=O)N2C1,-0.509
10,C[C@H]1NC(=O)[C@H]2CN(C(=O)Oc3ccc(Cl)cc3)CCN2C1=O,0.985
11,O=C1N[C@@H](COCc2ccccc2)C(=O)N2C[C@@H](NCc3cnn(-c4cccc(F)c4)c3)C[C@@H]12,-0.436
12,Cc1csc(-c2cc(C(=O)NCCC3CCCN3C)cc(S(=O)(=O)N3CCOCC3)c2)c1 (centres undefined),-0.54
13,COc1cc(CN2CCc3c(c(C(=O)NCCCN4CCOCC4)nn3C)C2)cc2c1OCO2,-0.162
14,CC(C)[C@@H]1NC(=O)[C@@H]2C[C@H](NC(=O)OCc3ccccc3)CN2C1=O,-0.152
15,CCN1C(=O)N(C)C(=O)C12CCN(Cc1cc3oc(C)c(-c4ccccc4)c3cc1OC)CC2,-0.474
16,C[C@H](O)[C@H]1NC(=O)[C@@H]2C[C@H](NC(=O)Nc3cccc(F)c3)CN2C1=O,0.103
17,COCCN1C(=O)N(C2Cc3ccccc3C2)C(=O)C12CCN(Cc1cnn(C)c1C)CC2,-0.00202
18,Cc1ccc(C(C)CCN2CCc3c(c(C(=O)N4CCC(O)CC4)nn3CCc3ccccc3)C2)o1 (centres undefined),-0.539
19,COc1cccc(COC2CN(CCc3ccccc3)C(=O)CN(C(=O)CN3CCOC3=O)C2)c1 (centres undefined),-0.325
20,Cc1ccnn1CCC(=O)N1CC(=O)N(CC(C)C)CC(OCc2ccccn2)C1 (centres undefined),-0.668

row,Compound,z-score
1,CN(C)c1ncc(CN2CCc3c(cc(Cc4ccccc4)c(=O)n3Cc3ccc(F)cc3)C2)s1,0.0943
2,COc1ccccc1CNC1CCc2c(c(C(=O)N3CCc4ccccc4C3)nn2C)C1 (centres undefined),-0.0135
3,COc1ccc(CN2C[C@@H](CN3CCOCC3)C[C@@H](C(=O)NCC(C)C)C2)cc1OC,-0.053
4,CC(C)CCNc1cc(C(=O)N[C@H]2CCCCNC2=O)cc(S(=O)(=O)NC(C)C)c1,0.262
5,COC(=O)c1c(NC(=O)Cc2ccccc2)c2cc(NCc3nccs3)cnc2n1CC(C)C,1.74
6,Cn1ccnc1CN1C[C@@H](CN2CCOCC2)C[C@@H](C(=O)N2CCCC2)C1,0.125
7,COc1cc(CN2CCc3c(cc(Cc4ccccc4C)c(=O)n3CC3CC3)C2)ccc1O,-0.319
8,Cc1csc(-c2cc(C(=O)N(C)C3CCN(C)CC3)cc(S(=O)(=O)N3CCOCC3)c2)c1,-0.32
9,COc1ccccc1C(=O)N1CCN2C(=O)[C@@H]3CSCN3C(=O)[C@H]2C1,0.475
10,CN1C(=O)N(Cc2ccccc2)C2(CCN(Cc3nc4ccccc4n3C)CC2)C1=O,-0.298
11,Cc1cnc(CNC(=O)c2cc(-c3ccccc3)cc(S(=O)(=O)N3CCN(C)CC3)c2)cn1,-0.355
12,COC(=O)c1c(NC(=O)C2CC2)c2cc(NC3CCOCC3)cnc2n1Cc1ccccc1,0.482
13,CC(C)CN1CC(OCc2cccc(F)c2)CN(C(=O)Cn2cnc3ccccc3c2=O)CC1=O (centres undefined),0.00727
14,C[C@@H](NC(=O)N[C@H]1C[C@H]2C(=O)N[C@H](Cc3ccc(O)cc3)C(=O)N2C1)c1ccccc1,-0.613
15,COc1cccc(COC2CN(Cc3ccccn3)C(=O)CN(C(=O)c3ccc(C)s3)C2)c1 (centres undefined),0.0344
16,CN1CCCc2cc(C(=O)N3CC(=O)N(Cc4ccccc4)CC(OCc4ccccn4)C3)ccc21 (centres undefined),-0.731
17,CC(C)CNC(=O)[C@@H]1C[C@H](CN2CCOCC2)CN(Cc2ccc(O)cc2)C1,-0.186
18,COc1ccc(CCn2nc(C(=O)N(C)C)c3c2CCN(C(=O)c2csc4c2CCCC4)C3)cc1,-0.104
19,CC(C)CNc1cc(C(=O)NC2Cc3ccccc3C2)cc(S(=O)(=O)NC(C)C)c1,-0.0556
